# Experimental data reported in PubChem BioAssay AID1789 (The Scripps Research Institute Molecular Screening Center, 2009).
# Out of some 290,000 compounds screened, about 2,700 (0.93%) were called active.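 The calls were made as follows: active = inhibition above the screen-wide mean plus 3 SD, computed separately per campaign (cut at about 16% in these data); inactive = the rest.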 This excerpt belongs to a sample that is enriched for actives.
# Test system: Heat shock protein HSP 90 (rabbit reticulocyte lysate; luciferase refolding)
# Experiment: HSP90 inhibitors, primary screen, cell lysate, luminescence (AID 1789);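 also: 0% = DMSO wells and 100% = 60 µM geldanamycin wells; inhibitors lower the luminescence because luciferase stays unfolded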
# Settings: 3 h, at 5.6 µM, stronger effect = higher value
row,SMILES,inhibition
1,Cc1nc(-c2ccc([N+](=O)[O-])cc2)c(-c2ccccc2)o1,10.2% (inactive)
2,CC(C)c1nc2ccc(C(=O)O)cc2[nH]1,37.9% (active)
3,O=C(OCc1ccc(-c2ccccc2)cc1)c1cccc(O)c1,18.4% (active)
4,COc1cc(C2CC(=O)c3cnc(NC(C)=O)nc3C2)cc(OC)c1OC (configuration not stated),-1.32% (inactive)
5,O=C(Nc1nnc(C2CC2)s1)c1ccccn1,16% (inactive)
6,CCN(CC)CCN(C(=O)c1cc(Cl)sc1Cl)c1nc2cc3c(cc2s1)OCO3,0.85% (inactive)
7,COc1ccc(Cc2cc(-c3ccc(F)cc3)n[nH]c2=O)cc1,-1.15% (inactive)
8,COc1ccc(C2=NN(c3nc4ccccc4s3)C(=O)C2)cc1,0.61% (inactive)
9,CCOC(=O)c1cc(Sc2ccccc2N)cc(C(=O)OCC)n1,7.9% (inactive)
10,COc1cccc(/C=C2\C=C(c3ccc(C)cc3)OC2=O)c1OC(C)=O,-2.84% (inactive)
11,COc1ccc(C(=O)Nc2ccccc2C(=O)N/N=C/c2ccc(O)c(OC)c2)cc1,89% (active)
12,O=C(Nc1ccn(Cc2ccccc2)n1)c1n[nH]c([N+](=O)[O-])c1Cl,22.3% (active)
13,Cc1ccc(SCC(=O)NC(=O)NCc2ccco2)c(C)c1,16.6% (active)
14,CCOC(=O)CNC(=O)c1nn(-c2cccc(OC)c2)c(=O)c2ccccc12,20.7% (active)
15,O=[N+]([O-])/C=C/c1ccc2c(ccn2Cc2ccccc2)c1,21.8% (active)
16,COc1ccccc1CNS(=O)(=O)c1c(C)[nH]c(C)c1C(=O)N1CCCCC1,-3% (inactive)
17,COc1ccc(NC(=O)c2ccco2)cc1NC(=O)c1ccc(C#N)cc1F,-0.59% (inactive)
18,COc1ccc(NC(=O)NN2CCN(C)CC2)c(OC)c1,-1.29% (inactive)
19,C=CCNc1ncnc2ccc(Br)cc12,-3.86% (inactive)
20,O=C(C1CCC(=O)N(C2CC2)C1)N1CCN(c2ccc(Cl)cc2)CC1 (configuration not stated),0.69% (inactive)
21,CNC(=O)CN1C(=O)NC(c2ccccc2)(c2ccccc2)C1=O,3.3% (inactive)
22,CCOc1cccc(/C=C/c2ccc3ccccc3n2)c1OC(C)=O,11.8% (inactive)
23,O=c1oc(/C=C/c2ccccc2)nc2ccccc12,21% (active)
24,Cc1ccc(SCCC(=O)OCC(=O)Nc2ncc(Cl)cc2Cl)cc1,3.89% (inactive)
25,O=C(/C=C\NCC(=O)c1ccccc1)c1ccccc1,2.9% (inactive)

row,SMILES,inhibition
1,COc1ccc2cc(S(=O)(=O)Nc3ccccn3)ccc2c1,-2.45% (inactive)
2,Cc1cccc(C(=O)OC(C)CN2CCCC2)c1 (configuration not stated),0.74% (inactive)
3,CCOC(=O)c1sc(NC(=O)c2sc(C)nc2C)nc1C,9.21% (inactive)
4,CCN(CC)C(=O)c1sc2nc(-c3ccccc3)ccc2c1N,16.5% (active)
5,CCOc1cc2ccccc2cc1C(=O)Nc1ccccn1,-0.82% (inactive)
6,CN(CCO)c1ccc(/C=N/Nc2nncc3ccccc23)cc1,58.9% (active)
7,COc1ccc(CNC(=O)c2ccc3oc(C(C)C)nc3c2)cc1,-4.27% (inactive)
8,Cc1ccc(Nc2nc(-c3sc(NC(=O)c4ccccc4)nc3C)cs2)cc1,48.7% (active)
9,CCN(C(=O)COc1ccc(C(=O)c2ccccc2)cc1)c1ccccc1,2.9% (inactive)
10,COc1ccc(NC(=O)C/C(C)=N/NC(=O)c2cnccn2)cc1Cl,-1.56% (inactive)
11,COc1ccc(OCCCC(=O)NCCc2ccccc2)cc1,-4.96% (inactive)
12,COCc1nnc(NC(=O)c2ccc3c(c2)OCO3)s1,-2.47% (inactive)
13,COc1cc(C(=O)NN(CCC#N)C2=NS(=O)(=O)c3ccccc32)cc(OC)c1OC,26.7% (active)
14,O=C(c1cccc(Br)c1)N1CCN(C2=NS(=O)(=O)c3ccccc32)CC1,-0.31% (inactive)
15,CCOC(=O)c1ccccc1NS(=O)(=O)c1c(C)nc2sccn2c1=O,-1.63% (inactive)
16,O=C(NCc1ccco1)/C(=C\c1cccc([N+](=O)[O-])c1)NC(=O)c1ccco1,-0.13% (inactive)
17,Cc1c(CNCCc2ccccc2)c(C(=O)O)c(C)n1-c1ccccc1,1.5% (inactive)
18,COC(=O)c1cccnc1NC(=S)NC(C)C,-2.4% (inactive)
19,O=c1c([N+](=O)[O-])cc(C(F)(F)F)cn1Cc1cccc(Cl)c1,0.02% (inactive)
20,O=C(CN(C(=O)c1nsc(Cl)c1Cl)c1cccc(F)c1)NC1CCCC1,-2.72% (inactive)
21,CCOC(=O)N1CCN(Cc2nc3c(c(=O)n(C)c(=O)n3C)n2Cc2ccccc2)CC1,57.6% (active)
22,CC(C)c1ccc(NC(=O)C2CCCN(S(=O)(=O)c3cccnc3)C2)cc1 (configuration not stated),-1.95% (inactive)
23,Cc1cccc(NC(=O)/C=C/c2ccc3c(c2)OCO3)n1,22.8% (active)
24,Cc1ccc(/C=N/NC(=S)NC2CCCCC2)o1,-0.34% (inactive)
25,Cc1sc2ncn(CC(=O)NCCCC(=O)N3CCN(c4ccccc4F)CC3)c(=O)c2c1C,-3.37% (inactive)

row,SMILES,inhibition
1,O=c1c2ccccc2nc2n1C1(CCCCC1)Cc1ccccc1-2,4.03% (inactive)
2,Cc1ccc(-c2noc(CNC(=O)c3ccoc3C)n2)cc1,4.35% (inactive)
3,CCc1ccc(NC(=O)CCNS(=O)(=O)c2cccs2)cc1,-2.78% (inactive)
4,C=CCc1cc(S(=O)(=O)c2ccc(O)c(CC=C)c2)ccc1O,-0.52% (inactive)
5,O=C(/C=C/c1cnc2ccccc2n1)NC1CCCCCC1,-4.23% (inactive)
6,COc1cccc(N(CC(=O)NC2CCCC2)C(=O)Cn2nnc(-c3ccc(C)o3)n2)c1,0.72% (inactive)
7,CC(C)(C)Nc1nc(-c2ccccn2)nc2ccccc12,-0.49% (inactive)
8,O=C(Nc1ccccc1C(=O)O)c1ccc(N2C(=O)C3CC=CCC3C2=O)cc1 (configuration not stated),19.6% (active)
9,O=C(c1ccc(Br)o1)N1CCN(CCOc2ccccc2)CC1,-4.13% (inactive)
10,COc1ccccc1CN1CCCC(N2CCN(c3ccc(F)cc3)CC2)C1 (configuration not stated),-1.44% (inactive)
11,COc1ccc(/C=N/Nc2nc(-c3ccc(C)cc3)c(C#N)c(=O)[nH]2)cc1,-6.02% (inactive)
12,OC(c1nc2ccccc2[nH]1)C(O)C(O)C(O)c1nc2ccccc2[nH]1 (configuration not stated),-0.14% (inactive)
13,COc1cccc(CNS(=O)(=O)c2ccc3c(c2)CC(C)N3C(C)=O)c1 (configuration not stated),-0.03% (inactive)
14,Cc1ccc(NS(=O)(=O)c2ccc(C)c(NC(=O)COc3ccc4ccccc4c3)c2)c(C)c1,3.5% (inactive)
15,CC1(c2cccc([N+](=O)[O-])c2)CC(C)(C)N(C(=O)c2ccccc2)c2ccccc21 (configuration not stated),2.72% (inactive)
16,CCCc1nc2ccccc2c(C(=O)OCC(=O)c2ccc3c(c2)NC(=O)CO3)c1CC,10.5% (inactive)
17,O=C(C1CCCN(S(=O)(=O)c2ccc([N+](=O)[O-])cc2)C1)N1CCCCC1 (configuration not stated),6.54% (inactive)
18,CN(CC1CCCN(CCc2cccc(C(F)(F)F)c2)C1)C(=O)c1ccc2nc[nH]c2c1 (configuration not stated),-5.74% (inactive)
19,COC(=O)c1ccc(COc2ccc(C#N)cc2)o1,-2.93% (inactive)
20,Cc1ccc(NC(=S)N(CCCN2CCCC2)Cc2cccn2Cc2ccc(Cl)cc2)cc1,2.82% (inactive)
21,Cc1nc2cc(NC(=O)Nc3cccc(F)c3)ccc2n1C,42.2% (active)
22,O=C(Nc1ccccc1)c1ccccc1NC(=O)C(F)(F)F,-1.41% (inactive)
23,O=C(C1CCC1)N1CCN(c2ccccc2)CC1,-0.73% (inactive)
24,CS(=O)(=O)c1sc2nc(-c3ccccc3)cc(-c3ccccc3)c2c1N,0.41% (inactive)
25,Cc1nc2ccccc2nc(C)c1=NOCc1ccc(Cl)cc1Cl,-1.08% (inactive)

row,SMILES,inhibition
1,NC(=O)c1ccc(NC(=O)COC(=O)c2c3c(nc4ccccc24)/C(=C\c2ccc4c(c2)OCO4)CCC3)cc1,-5.16% (inactive)
2,COc1ccc(CNC(=O)CCn2cccc2)cc1,3.81% (inactive)
3,CCCS(=O)(=O)N1CCCC(C(=O)NCc2ccco2)C1 (configuration not stated),-2% (inactive)
4,COc1cc(CNC2CCCCC2)c(Br)cc1OC1CCCC1,35.2% (active)
5,CCOC(=O)C1=C(c2ccccc2)NC(=S)NC1c1ccc(Cl)cc1 (configuration not stated),2.24% (inactive)
6,CCOC(=O)c1ccc(NC(=O)c2ccc(NC(=O)C3CCCO3)cc2)cc1 (configuration not stated),-2.21% (inactive)
7,CC(C)c1nnc(NC(=O)C2CC(=O)N(CCc3ccc(F)cc3)C2)s1 (configuration not stated),-2.78% (inactive)
8,Cc1ccc(-c2csc(NNC(=O)c3ccccc3)n2)cc1,0.18% (inactive)
9,O=C(Nc1cccc(Cl)c1)C1CCCN(c2cnccn2)C1 (configuration not stated),-2.56% (inactive)
10,COc1ccc(C(=O)NC2CCN(C(=S)Nc3ccccc3)CC2)cc1,3.9% (inactive)
11,CC(C)c1ccc(C(=O)OC2CCOC2=O)cc1 (configuration not stated),3.27% (inactive)
12,CCc1ccc(NC(=O)CN2CCC(C(=O)c3ccc(OC)cc3)CC2)cc1,0.9% (inactive)
13,CCCCCc1ccc(-c2ccc(C(=O)O)cc2)nc1,61.1% (active)
14,O=C(NC1CCCC1)C(c1c(F)cccc1Cl)N(C(=O)c1csnn1)C1CC1 (configuration not stated),-3.16% (inactive)
15,Cc1ccc(N/C=C/C(=O)c2ccccc2)cc1C,-2.61% (inactive)
16,NNC(=O)c1nnn(-c2nonc2N)c1CN1CCCC1,2.68% (inactive)
17,CC(C)CC[n+]1ccn(C2=C([O-])c3ccccc3C(=O)/C2=N\S(=O)(=O)c2ccccc2)c1,6.11% (inactive)
18,CCOc1ncccc1C(=O)OCc1cn2cc(Cl)ccc2n1,-0.94% (inactive)
19,CC(=O)NS(=O)(=O)c1ccc(N/C(N)=N/c2nc(C)cc(C)n2)cc1,-3.21% (inactive)
20,CC(=O)c1ccc(S(=O)(=O)N(C)CCCC(=O)N(C)Cc2ccccc2F)cc1,0.72% (inactive)
21,CCc1ccc(NC(=O)NC(C)c2ccc3c(c2)OCO3)cc1 (configuration not stated),1.03% (inactive)
22,CCN(CCCNC(=O)c1ccc2c(c1)NC(=O)CN2C)c1cccc(C)c1,19.6% (active)
